From PubChem BioAssay
Tau ThT inhib: inhibitors of human tau fibril formation, thioflavin T binding; P10636; recombinant tau K18 P301L, heparin-induced fibrillization, ThT fluorescence; Potency, µM (doses to about 57.4 µM), for the others: at the highest dose activity, negative = inhibition, actives largely listed as inhibitors; hit rate 2.1% among 270,000; also: potency is read from the fitted curve at half-maximal effect; nearly all actives have a fitted effect of over 55% in size
Target sequence (P10636 561-689 P618L limits assumed): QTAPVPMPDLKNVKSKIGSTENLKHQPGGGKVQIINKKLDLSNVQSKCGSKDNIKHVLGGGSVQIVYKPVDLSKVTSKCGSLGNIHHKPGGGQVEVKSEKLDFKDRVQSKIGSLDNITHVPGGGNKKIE
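Heparin-induced fibrillization of the P301L-mutant K18 repeat-domain fragment of human tau was followed by ThT binding in quantitative high-throughput format.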
Tau fluor cs: counter-screen for tau fibril formation inhibitors; Potency, µM (highest dose often 57.7 µM), for inactives: at the highest dose activity change, negative = decrease; tau K18 P301L Alexa594 fluorescence, heparin fibrillization; hit rate 0.93% among 280,000; also: potency is read from the fitted curve at half-maximal effect; nearly all actives have a fitted effect of over 55% in size
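Human tau K18 P301L (15 uM unlabeled, 0.24 uM Alexa 594-labeled) in 100 mM sodium acetate pH 7 with 20 uM heparin, 6 hr at 37 C. ThT 30 uM added, 1 hr ambient; Alexa 594 FP and total fluorescence read at 555/632 nm.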
Coupling enz: coupling enzyme interference in Giardia aldolase counter-screen. coupling enzyme system counterscreen, AmpLite Red fluorescence. AID 2472. hit rate 0.67% among 290,000. activity change, negative = inhibition, % at 58.2 µM, hits read low; in the data active = activity change below about -30%
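Coupling enzymes only (glyceraldehyde-3-phosphate) + compound, at 57.5 uM final, 10 min RT; add substrate/coupling/AmpLite Red mix, 20 min RT; fluorescence ex 525/em 598 nm. Actives flag coupling-system interference.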
Tau FP inhib: tau fibrillization inhibition (FP); Potency, µM (highest dose often 57.7 µM), for the others: at the top dose activity, negative = inhibition, usual class: inhibitors; AID 1468; hit rate 0.39% among 280,000; K18 P301L tau heparin fibrillization, Alexa594 FP, 6 h; P10636; also: potency is read from the fitted curve at half-maximal effect; nearly all actives have a fitted effect of over 55% in size
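Compound effects on tau fibrillization are measured by Alexa 594 fluorescence polarization (ex 555, em 632 nm). K18 P301L tau is used at 15 uM with 0.24 uM labeled tracer, and 20 uM heparin induces aggregation over 6 hr at 37 C.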
JMJD2E inh: JMJD2E (human) inhibition; JMJD2E catalytic domain, FDH-coupled NADH fluorescence (FDH is formaldehyde dehydrogenase); Potency, µM (titrated, usually from 57.1 µM), inactives show at the top dose activity change, negative = inhibition, most hits filed as inhibitors; hit rate 1.6% among 230,000; active = well fitted inhibition curve with a large enough effect, not every such curve was filed as active; inconclusive = small, poorly fitted or top-dose-only effect, or another doubt; inactive = no such curve, though single readings can be large or run the other way;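 also: potency is read from the fitted curve at half-maximal effect; 0% = wells with enzyme and -100% = buffer wells without enzyme; nearly all actives have a fitted effect of over 50% in size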
Target sequence (B2RXH2 1-337 limits assumed): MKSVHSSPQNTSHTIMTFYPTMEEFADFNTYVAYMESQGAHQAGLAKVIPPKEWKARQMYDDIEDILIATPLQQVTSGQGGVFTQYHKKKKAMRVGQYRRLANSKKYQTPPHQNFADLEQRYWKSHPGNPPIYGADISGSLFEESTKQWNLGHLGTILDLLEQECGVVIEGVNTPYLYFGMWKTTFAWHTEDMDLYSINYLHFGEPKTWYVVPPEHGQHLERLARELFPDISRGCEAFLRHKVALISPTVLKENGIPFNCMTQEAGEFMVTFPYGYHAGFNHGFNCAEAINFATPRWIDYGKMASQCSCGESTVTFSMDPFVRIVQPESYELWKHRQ
The depositor's hits bear a star; u = inconclusive; x = no result given; [ ] = remark or other dose. Hits are enriched below; roughly 3% of the tested compounds scored in any of these assays. Unless noted, calls follow the shape of the dose curve; as a rule, active = well fitted curve in the direction sought with a large enough effect; inconclusive = small, poorly fitted or top-dose-only effect, or another doubt; inactive = no such curve, though single readings can be large; an effect the other way counts as inactive or inconclusive. Unless noted, % is scaled to controls: 0 for no effect and ±100 for the full control effect.

SMILES | Tau ThT inhib | Tau fluor cs | Coupling enz | Tau FP inhib | JMJD2E inh
COc1cc(/C=C(\C#N)C(=O)c2c[nH]c3ccccc23)cc(OC)c1O | 15.8µM* | -8.0% | -13.7 | 8.7% | -11.6%
O=C(C1CCC(Cn2c(=O)c3sccc3n(Cc3ccccc3)c2=O)CC1)N1CCCCC1 (configuration not stated) | -2.2% | 1.4% | x | 9.9% | x
CC1=NC(=O)C(N=Nc2ccccc2)N1c1ccccc1 (configuration not stated) | u | -11.7% | 2.9 | u | -1.1%
Cc1cc2oc(C(=O)Nc3cccc(-c4nc5ccccc5o4)c3)c(C)c2cc1C | -13.5% | -15.1% | x | 2.4% | x
O=C(CC(c1cccs1)N1Cc2ccccc2C1=O)Nc1cccc(F)c1 (configuration not stated) | 18.2% | -10.1% | x | -9.8% | x
Cc1nn(-c2ccccn2)c2c1-c1nc(N)ncc1CC2 | -5.1% | -5.1% | -47.1* | -10.3% | u
CCN(c1cccc(C)c1)S(=O)(=O)c1cc(Br)cc2c1N(C(C)=O)C(C)C2 (configuration not stated) | u | u | x | -4.3% | x
CCC(C)NC(=O)Cn1c(=O)n(Cc2ccc(C(=O)NCc3ccc(C)cc3)cc2)c(=O)c2ccccc21 (configuration not stated) | -0.1% | -23.8% | x | -12.5% | x
CCOC(=O)c1c(C)[nH]c(N=Nc2ccc(C)cc2)c1C | 7.94µM* | u | -9.1 | 22.1% | 6.3%
O=C(Nc1ccc(F)c(Cl)c1)Nc1csc2ccccc12 | x | 7.94µM*[quencher] | -2.1 | u | 2.5%
CC(C)CNc1nc(NC(C)(C)C)nc(Oc2ccc(=O)n(-c3ccccc3)n2)n1 | 0.1% | -0.5% | x | 6.6% | x
COc1ccc(C(=O)c2sc(Nc3ccccc3)c(C(=O)Nc3ccc(OC)c(OC)c3)c2N)cc1 | 15.8µM* | 15.8µM*[quencher] | -1.3 | u | -17.7%
Cc1ccc(-n2nc3c(c2NC(=O)c2ccc(Br)o2)CSC3)c(C)c1 | -15.9% | 2.7% | -35.3* | -3.3% | -5.9%
COc1ccc(C2=Nn3c(nnc3-c3ccccc3O)SC2)c(OC)c1 | x | x | 2.3 | x | x
CCOC(=O)c1c(C)[nH]c(CCC(=O)NCc2cc(OC)c(OC)c(OC)c2)c1C | -0.4% | -0.6% | x | 2.2% | x
COc1ccc(Cn2c(C(=O)O)c(CNCC(C)c3ccccc3)c3ccc(OC)cc32)cc1 (configuration not stated) | -1.7% | 0.0% | x | 10.9% | x
CC(C)(C)c1ccc(/C=C/C(=O)Nc2ccc3c(c2)OCCO3)cc1 | u | 10µM*[quencher] | 0.0 | u | -14.6%
COc1ccc(NC(=O)Nc2ccc(N(C)C)cc2)cc1 | 12.6µM* | u | -5.4 | 10.4% | -9.0%
NCCc1cnc(-c2cccc(C(F)(F)F)c2)[nH]1 | x | x | -4.8 | x | x
Cc1ccc(CS(=O)(=O)c2ncc(Cl)c(C(=O)Nc3nc4ccc(C)cc4s3)n2)cc1 | 22.4µM* | u | x | -17.4% | x
O=C1/C(=C/c2ccncc2)CCC/C1=C\c1ccncc1 | 5.01µM* | -16.7% | 2.7 | 5.01µM* | -6.9%
CC[C@H](C)[C@H](NC(=O)[C@H](Cc1ccc(O)cc1)NC(=O)[C@H](Cc1cnc[nH]1)NC(=O)[C@H](CCCNC(=N)N)NC(=O)[C@H](CC(C)C)NC(=O)[C@H](C)NC(=O)[C@H](CO)NC(=O)[C@H](Cc1ccc(O)cc1)NC(=O)[C@H](Cc1ccc(O)cc1)NC(=O)[C@H](CCCNC(=N)N)NC(=O)[C@H](C)NC(=O)[C@H](CC(C)C)NC(=O)[C@H](CC(=O)O)NC(=O)[C@H](CCC(=O)O)NC(=O)[C@H](C)NC(=O)[C@@H]1CCCN1C(=O)[C@H](C)NC(=O)[C@H](CC(=O)O)NC(=O)[C@H](CCC(=O)O)NC(=O)CNC(=O)[C@@H]1CCCN1C(=O)[C@H](CC(N)=O)NC(=O)[C@H](CC(=O)O)NC(=O)[C@@H]1CCCN1C(=O)[C@H](CCCCN)NC(=O)[C@H](CO)NC(=O)[C@@H]1CCCN1C(=O)[C@@H](N)Cc1ccc(O)cc1)C(=O)N[C@@H](CC(N)=O)C(=O)N[C@@H](CC(C)C)C(=O)N[C@H](C(=O)N[C@H](C(=O)N[C@@H](CCCNC(=N)N)C(=O)N[C@@H](CCC(N)=O)C(=O)N[C@@H](CCCNC(=N)N)C(=O)N[C@@H](Cc1ccc(O)cc1)C(N)=O)[C@@H](C)O)[C@@H](C)CC | x | x | 2.5 | x | x
Cc1ccc(NC(=O)c2cc(-c3ccco3)nc3ccccc23)cc1S(=O)(=O)N1CCOCC1 | -13.8% | u | -3.8 | 7.3% | 15.8µM*
CNC(=O)[C@]1(C(F)(F)F)C[C@H](CCC2CCCCC2)CCCO1 | x | x | 3.0 | x | x
S=C(Nc1ccc(Cl)c(Cl)c1)NC1CCN(Cc2ccccc2)CC1 | 3.9% | u | 1.6 | 25.1µM* | -10.0%
SMILES | Tau ThT inhib | Tau fluor cs | Coupling enz | Tau FP inhib | JMJD2E inh
N#CC1=C(N)C2=C(N3CCCCC3)CCCC2C1(C#N)C#N (configuration not stated) | 31.6µM* | u | -13.6 | u | u
CN(c1ccccc1)S(=O)(=O)c1cccc(NC(=O)c2ccc3ncsc3c2)c1 | -7.0% | 15.8µM*[quencher] | 0.5 | u | -10.1%
Cc1cccc(Nc2nc(-c3ccccc3)nc3ccccc23)c1 | -8.5% | 6.31µM*[quencher] | x | 8.91µM* | x
O=C(Nc1ccc(Cl)cc1)N[C@@H]1c2c(ccc3ccccc23)OC[C@@H]1CO | 8.5% | u | 3.2 | 31.6µM* | 8.0%
CCOC(=O)c1[nH]c2ccccc2c1NC(=O)c1ccccc1F | -16.1% | u | x | 4.0% | x
COc1ccc(C(=O)Oc2ccc(/C=N/NC(=O)c3ccccc3OC)cc2[N+](=O)[O-])cc1 | u | -7.7% | -0.2 | -13.8% | 1.1%
CC1CCCN(CCCNC(=O)c2ccc3c(c2)N(Cc2cccc(Cl)c2)C(=O)c2ccccc2S3(=O)=O)C1 (configuration not stated) | -5.2% | u | x | -12.1% | x
Cc1ccc(S(=O)(=O)N/N=C/c2ccccc2O)cc1[N+](=O)[O-] | -0.3% | -4.0% | 6.0 | 2.7% | -10.1%
CCOC(=O)c1c(C)[nH]c(C(=O)Cn2nnc(-c3ccccc3Cl)n2)c1C | -6.0% | -14.8% | -1.2 | -6.5% | -3.7%
Nc1c(C(=O)N/N=C/c2cccnc2)oc2nc(-c3ccccc3)cc(-c3ccco3)c12 | u | -15.4% | -8.9 | 1.0% | u
COc1ccc(NC(=S)N(CCc2c(C)[nH]c3ccccc23)Cc2ccco2)cc1 | u | 14.1µM*[quencher] | -1.2 | 12.4% | -3.0%
COC(=O)C1CCN(C2=C(NS(=O)(=O)c3ccc(Cl)cc3)C(=O)c3ccccc3C2=O)CC1 | 14.1µM* | u | -25.0 | -14.0% | -7.9%
Oc1[nH]c2ccccc2c1N=Nc1c(F)c(F)c(C(F)(F)F)c(F)c1F | x | x | -0.8 | x | x
COc1cc(C2C(=O)N(C3CCCCCC3)CC(=O)N2Cc2ccccc2)ccc1OC(C)C (configuration not stated) | -9.4% | -6.2% | x | -2.3% | x
COc1cc(/C=N/NC(=O)c2sc3ccccc3c2Cl)ccc1OC(=O)c1ccc([N+](=O)[O-])cc1 | 1.26µM* | u | 0.7 | 3.3% | 4.3%
CCc1ccc(-c2csc3[n+]2CCN3C(C)=O)cc1 | 25.1µM* | -19.7% | -1.2 | u | -2.7%
COc1ccccc1NS(=O)(=O)c1cccc(NC(=O)c2[nH]c(C)c(C(C)=O)c2C)c1 | 9.0% | u | -0.7 | u | -11.7%
COc1ccc(/C=C/C(=O)NNc2cc(=O)n(C)c(=O)n2C)cc1OC | x | u | -31.4* | 8.9% | u
CC1=NN(c2ccccc2)C(=O)C1/C=C1/NC(=S)NC1=O (configuration not stated) | x | 10.9% | 0.1 | 9.7% | 4.1%
CC(C)OCCCn1c(=O)c2ccccc2n2c(-c3ccccc3)nnc12 | -7.3% | -21.7% | x | 10.4% | x
Cn1cnc(S(=O)(=O)N2CCCC(C(=O)Nc3ccc(OC(F)(F)F)cc3)C2)c1 (configuration not stated) | 6.5% | 6.1% | x | 1.6% | x
